What was measured:
Test in all cases: DAPPL (digital affinity profiling via proximity ligation, sequencing); 10 mM Tris-HCl pH 7.5, 50 mM NaCl, 1 mM DTT, 4% glycerol, room temperature, 30 min; GST-TFs on glutathione beads, 16-mer random dsDNA library, 0.1% formaldehyde crosslink after washing; high values mean tight binding
Details in all cases: protein: recombinant; tags: N-terminal GST; dsDNA, one strand shown
FLI1 = target: T1, FLI1 (Homo sapiens, UniProt Q01543 1-452)
T1 sequence: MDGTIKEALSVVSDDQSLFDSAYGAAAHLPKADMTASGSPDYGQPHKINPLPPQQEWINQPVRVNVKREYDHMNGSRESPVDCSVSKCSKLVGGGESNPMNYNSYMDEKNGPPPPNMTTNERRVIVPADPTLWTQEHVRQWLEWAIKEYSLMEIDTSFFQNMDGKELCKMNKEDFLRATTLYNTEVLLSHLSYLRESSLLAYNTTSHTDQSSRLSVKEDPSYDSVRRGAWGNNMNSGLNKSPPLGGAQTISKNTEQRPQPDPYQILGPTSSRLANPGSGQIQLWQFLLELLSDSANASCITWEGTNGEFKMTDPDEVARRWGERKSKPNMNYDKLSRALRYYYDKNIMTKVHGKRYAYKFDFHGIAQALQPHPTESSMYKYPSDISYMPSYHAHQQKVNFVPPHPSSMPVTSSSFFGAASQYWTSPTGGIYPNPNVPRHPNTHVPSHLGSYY
Method in brief: (§1)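 Human transcription factors were made in yeast as GST fusions, captured on glutathione beads and barcoded with DNA. With a tag-only sample included, the pool was incubated with 200 nmole of a random double-stranded 16-mer DNA library in Tris/NaCl/DTT/glycerol buffer at room temperature for 30 min, then crosslinked with 0.1% formaldehyde after washing, ligated by proximity, amplified and sequenced. For binding signal, each hexamer's read frequency for a factor is divided by its frequency for the tag-only sample.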

ELK1 = target: T2, ELK1 (Homo sapiens, UniProt P19419 1-428)
T2 sequence: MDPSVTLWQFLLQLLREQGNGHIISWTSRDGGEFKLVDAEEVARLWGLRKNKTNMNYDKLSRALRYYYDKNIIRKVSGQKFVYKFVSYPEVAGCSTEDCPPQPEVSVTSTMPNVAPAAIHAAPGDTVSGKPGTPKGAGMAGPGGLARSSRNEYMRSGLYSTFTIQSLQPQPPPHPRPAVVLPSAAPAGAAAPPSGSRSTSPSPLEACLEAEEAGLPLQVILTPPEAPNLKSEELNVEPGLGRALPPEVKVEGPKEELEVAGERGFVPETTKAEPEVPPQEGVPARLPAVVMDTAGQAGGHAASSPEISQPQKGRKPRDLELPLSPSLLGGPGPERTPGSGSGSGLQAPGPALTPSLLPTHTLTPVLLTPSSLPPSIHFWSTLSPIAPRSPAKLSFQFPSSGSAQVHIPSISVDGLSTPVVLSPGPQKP
Method in brief: as §1

GABPA = target: T3, GABPA (Homo sapiens, UniProt Q06546 1-454)
T3 sequence: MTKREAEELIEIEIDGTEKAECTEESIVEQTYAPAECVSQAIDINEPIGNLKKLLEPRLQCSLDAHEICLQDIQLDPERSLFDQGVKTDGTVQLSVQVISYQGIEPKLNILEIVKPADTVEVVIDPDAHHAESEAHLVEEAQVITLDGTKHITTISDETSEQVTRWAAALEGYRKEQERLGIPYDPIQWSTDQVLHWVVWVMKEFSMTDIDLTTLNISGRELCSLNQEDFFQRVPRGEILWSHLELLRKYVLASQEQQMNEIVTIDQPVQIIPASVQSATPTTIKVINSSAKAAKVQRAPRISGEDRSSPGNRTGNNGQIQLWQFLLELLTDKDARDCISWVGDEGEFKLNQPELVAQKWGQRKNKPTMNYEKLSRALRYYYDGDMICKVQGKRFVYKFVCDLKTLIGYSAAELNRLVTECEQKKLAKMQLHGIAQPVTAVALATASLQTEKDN
Method in brief: as §1

ERG = target: T4, ERG (Homo sapiens, UniProt P11308 1-479)
T4 sequence: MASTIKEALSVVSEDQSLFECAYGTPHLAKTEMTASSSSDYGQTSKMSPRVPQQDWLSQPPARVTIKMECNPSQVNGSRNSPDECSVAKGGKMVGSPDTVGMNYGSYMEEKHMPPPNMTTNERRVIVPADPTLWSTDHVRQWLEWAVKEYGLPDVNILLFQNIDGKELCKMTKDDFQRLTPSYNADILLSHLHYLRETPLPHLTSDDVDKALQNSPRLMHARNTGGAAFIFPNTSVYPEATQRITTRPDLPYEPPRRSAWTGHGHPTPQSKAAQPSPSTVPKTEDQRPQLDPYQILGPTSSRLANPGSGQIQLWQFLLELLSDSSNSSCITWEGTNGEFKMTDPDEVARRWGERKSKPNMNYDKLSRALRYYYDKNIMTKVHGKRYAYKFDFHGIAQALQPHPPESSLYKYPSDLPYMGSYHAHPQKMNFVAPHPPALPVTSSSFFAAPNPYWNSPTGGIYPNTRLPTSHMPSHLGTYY
Method in brief: as §1

ELF1 = ELF1 (Homo sapiens, UniProt P32519 1-619)
Method in brief: as §1

EHF = target: T5, EHF (Homo sapiens, UniProt Q9NZC4 1-300)
T5 sequence: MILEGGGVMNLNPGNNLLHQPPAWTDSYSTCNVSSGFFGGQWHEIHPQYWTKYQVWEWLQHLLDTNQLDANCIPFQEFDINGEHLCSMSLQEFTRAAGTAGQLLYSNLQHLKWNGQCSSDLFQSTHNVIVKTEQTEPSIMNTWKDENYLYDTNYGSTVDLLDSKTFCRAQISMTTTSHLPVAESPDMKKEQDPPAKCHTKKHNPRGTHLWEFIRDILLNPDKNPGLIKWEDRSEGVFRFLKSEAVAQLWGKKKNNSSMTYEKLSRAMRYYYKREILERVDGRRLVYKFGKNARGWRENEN
Method in brief: as §1

SPI1 = SPI1 (Homo sapiens, UniProt P17947 1-270)
Method in brief: as §1

SPIB = SPIB (Homo sapiens, UniProt Q01892 1-262)
Method in brief: as §1

ELK3 = target: T6, ELK3 (Homo sapiens, UniProt P41970 1-407)
T6 sequence: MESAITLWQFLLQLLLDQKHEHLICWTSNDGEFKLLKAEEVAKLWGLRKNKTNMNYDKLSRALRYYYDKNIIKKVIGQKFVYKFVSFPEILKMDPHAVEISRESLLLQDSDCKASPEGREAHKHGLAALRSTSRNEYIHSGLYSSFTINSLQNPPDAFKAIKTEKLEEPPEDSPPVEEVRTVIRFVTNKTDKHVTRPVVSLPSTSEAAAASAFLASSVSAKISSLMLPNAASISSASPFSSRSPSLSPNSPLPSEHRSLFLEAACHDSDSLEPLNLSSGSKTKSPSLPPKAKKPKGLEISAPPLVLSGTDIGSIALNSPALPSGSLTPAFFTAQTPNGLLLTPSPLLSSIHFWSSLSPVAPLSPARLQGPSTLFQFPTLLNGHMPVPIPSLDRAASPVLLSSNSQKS
Method in brief: as §1

Sequence of SPIB (Q01892 whole entry): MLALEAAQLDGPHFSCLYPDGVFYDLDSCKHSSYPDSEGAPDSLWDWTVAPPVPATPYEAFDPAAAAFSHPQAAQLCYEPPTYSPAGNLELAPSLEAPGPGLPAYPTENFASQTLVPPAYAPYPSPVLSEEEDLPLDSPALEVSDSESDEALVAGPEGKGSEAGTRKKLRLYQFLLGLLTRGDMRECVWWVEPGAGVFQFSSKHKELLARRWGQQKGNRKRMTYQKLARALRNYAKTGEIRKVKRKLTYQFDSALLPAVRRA
Sequence of ELF1 (P32519 whole entry): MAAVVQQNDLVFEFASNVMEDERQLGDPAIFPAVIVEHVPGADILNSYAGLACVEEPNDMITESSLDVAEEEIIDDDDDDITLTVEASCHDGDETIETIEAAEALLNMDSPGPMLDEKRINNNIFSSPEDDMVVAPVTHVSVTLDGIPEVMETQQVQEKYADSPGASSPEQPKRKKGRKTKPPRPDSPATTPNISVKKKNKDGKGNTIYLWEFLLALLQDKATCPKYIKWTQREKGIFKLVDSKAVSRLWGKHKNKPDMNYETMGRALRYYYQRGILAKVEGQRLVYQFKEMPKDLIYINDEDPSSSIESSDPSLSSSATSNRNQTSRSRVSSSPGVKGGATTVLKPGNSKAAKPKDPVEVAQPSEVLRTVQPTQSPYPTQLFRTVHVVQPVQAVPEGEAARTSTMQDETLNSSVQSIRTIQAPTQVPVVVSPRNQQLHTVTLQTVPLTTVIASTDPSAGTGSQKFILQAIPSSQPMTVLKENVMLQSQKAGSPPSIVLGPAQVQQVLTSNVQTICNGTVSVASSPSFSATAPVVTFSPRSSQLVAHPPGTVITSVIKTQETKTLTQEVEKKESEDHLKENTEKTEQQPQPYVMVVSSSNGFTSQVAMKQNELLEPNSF

Row | Sequence | binding signal (FLI1) | binding signal (ELK1) | binding signal (GABPA) | binding signal (ERG) | binding signal (ELF1) | binding signal (EHF) | binding signal (SPI1) | binding signal (SPIB) | binding signal (ELK3)
1 | CTCGTT | 1.18 fold enrichment (6-mer frequency, TF over GST control) | 1.31 fold enrichment (6-mer frequency, TF over GST control) | 1.26 fold enrichment (6-mer frequency, TF over GST control) | 1.25 fold enrichment (6-mer frequency, TF over GST control) | 1.27 fold enrichment (6-mer frequency, TF over GST control) | 1.27 fold enrichment (6-mer frequency, TF over GST control) | 1.35 fold enrichment (6-mer frequency, TF over GST control) | 1.24 fold enrichment (6-mer frequency, TF over GST control) | 1.15 fold enrichment (6-mer frequency, TF over GST control)
2 | CGATTC | 1.31 fold enrichment (6-mer frequency, TF over GST control) | 1.21 fold enrichment (6-mer frequency, TF over GST control) | 1.23 fold enrichment (6-mer frequency, TF over GST control) | 1.12 fold enrichment (6-mer frequency, TF over GST control) | 1.24 fold enrichment (6-mer frequency, TF over GST control) | 1.17 fold enrichment (6-mer frequency, TF over GST control) | 1.2 fold enrichment (6-mer frequency, TF over GST control) | 1.24 fold enrichment (6-mer frequency, TF over GST control) | 1.15 fold enrichment (6-mer frequency, TF over GST control)
3 | GCTCTC | 1.43 fold enrichment (6-mer frequency, TF over GST control) | 1.5 fold enrichment (6-mer frequency, TF over GST control) | 1.53 fold enrichment (6-mer frequency, TF over GST control) | 1.42 fold enrichment (6-mer frequency, TF over GST control) | 1.47 fold enrichment (6-mer frequency, TF over GST control) | 1.34 fold enrichment (6-mer frequency, TF over GST control) | 1.35 fold enrichment (6-mer frequency, TF over GST control) | 1.29 fold enrichment (6-mer frequency, TF over GST control) | 1.46 fold enrichment (6-mer frequency, TF over GST control)
4 | ATCTTC | 1.68 fold enrichment (6-mer frequency, TF over GST control) | 1.52 fold enrichment (6-mer frequency, TF over GST control) | 1.48 fold enrichment (6-mer frequency, TF over GST control) | 1.51 fold enrichment (6-mer frequency, TF over GST control) | 1.64 fold enrichment (6-mer frequency, TF over GST control) | 1.46 fold enrichment (6-mer frequency, TF over GST control) | 1.52 fold enrichment (6-mer frequency, TF over GST control) | 1.6 fold enrichment (6-mer frequency, TF over GST control) | 1.59 fold enrichment (6-mer frequency, TF over GST control)
5 | AATGTC | 1.16 fold enrichment (6-mer frequency, TF over GST control) | 1.21 fold enrichment (6-mer frequency, TF over GST control) | 1.23 fold enrichment (6-mer frequency, TF over GST control) | 1.27 fold enrichment (6-mer frequency, TF over GST control) | 1.22 fold enrichment (6-mer frequency, TF over GST control) | 1.29 fold enrichment (6-mer frequency, TF over GST control) | 1.23 fold enrichment (6-mer frequency, TF over GST control) | 1.25 fold enrichment (6-mer frequency, TF over GST control) | 1.23 fold enrichment (6-mer frequency, TF over GST control)
6 | CTTCGC | 1.43 fold enrichment (6-mer frequency, TF over GST control) | 1.56 fold enrichment (6-mer frequency, TF over GST control) | 1.5 fold enrichment (6-mer frequency, TF over GST control) | 1.53 fold enrichment (6-mer frequency, TF over GST control) | 1.46 fold enrichment (6-mer frequency, TF over GST control) | 1.32 fold enrichment (6-mer frequency, TF over GST control) | 1.42 fold enrichment (6-mer frequency, TF over GST control) | 1.6 fold enrichment (6-mer frequency, TF over GST control) | 1.7 fold enrichment (6-mer frequency, TF over GST control)
7 | TCCGAT | 1.32 fold enrichment (6-mer frequency, TF over GST control) | 1.37 fold enrichment (6-mer frequency, TF over GST control) | 1.17 fold enrichment (6-mer frequency, TF over GST control) | 1.51 fold enrichment (6-mer frequency, TF over GST control) | 1.27 fold enrichment (6-mer frequency, TF over GST control) | 1.36 fold enrichment (6-mer frequency, TF over GST control) | 1.29 fold enrichment (6-mer frequency, TF over GST control) | 1.24 fold enrichment (6-mer frequency, TF over GST control) | 1.27 fold enrichment (6-mer frequency, TF over GST control)
8 | ATTTGC | 1.3 fold enrichment (6-mer frequency, TF over GST control) | 1.36 fold enrichment (6-mer frequency, TF over GST control) | 1.34 fold enrichment (6-mer frequency, TF over GST control) | 1.32 fold enrichment (6-mer frequency, TF over GST control) | 1.34 fold enrichment (6-mer frequency, TF over GST control) | 1.17 fold enrichment (6-mer frequency, TF over GST control) | 1.41 fold enrichment (6-mer frequency, TF over GST control) | 1.32 fold enrichment (6-mer frequency, TF over GST control) | 1.2 fold enrichment (6-mer frequency, TF over GST control)

— PMC7862700, “An all-to-all approach to the identification of sequence-specific readers for epigenetic DNA modifications on cytosine”
